Where “and” joins values, the source holds several entries; their conditions need not be identical. Equal values may be shown once. The whole screen tested about 5,500 compounds, of which about 2,000 (36%) were called active. Roughly 18% stayed inconclusive and do not appear here. No stated cut-off is given here; in the data, active means normalized growth mostly below about 0.91 (no sharp cut-off); inconclusive means no clear call, values can overlap the other calls; inactive means mostly above about 0.92. The list shows a part of the results.
Experiment: chemical genetic growth profiling, strain panel (AID 1159580);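 further: tested at 20 µM; growth read once vehicle control cultures reached saturation at 30 °C; 1 = growth at the plate median or of vehicle wells; lower values mean less growth of the strain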
Conditions: S. cerevisiae deletion strains, growth OD

Measured: normalized growth

Nc1ccn(C2O[C@H](CO)[C@@H](O)[C@@H]2O)c(=O)n1 (stereo partly drawn)
inactive: locus YAL021C, strain ccr4, active compounds read low 0.997 | locus YAL026C, strain drs2, active compounds read low 0.974 | locus YAL030W, strain snc1, active compounds read low 0.999 | locus YBL061C, strain skt5, active compounds read low 1.01 | locus YBR009C, strain hhf1, active compounds read low 0.972 | locus YBR021W, strain FUR4, active compounds read low 1.02 | locus YBR023C, strain chs3, active compounds read low 1.02 | locus YBR171W, strain sec66, active compounds read low 0.994 | locus YBR229C, strain ROT2, active compounds read low 1.01 | locus YBR231C, strain swc5, active compounds read low 0.999 | locus YBR279W, strain paf1, active compounds read low 0.998 | locus YCL011C, strain gbp2, active compounds read low 1 | locus YCL016C, strain dcc1, active compounds read low 1.05 | locus YCL029C, strain bik1, active compounds read low 1 | locus YCL061C, strain MRC1, active compounds read low 1.01 | locus YCL069W, strain vba3, active compounds read low 0.979 | locus YCR088W, strain abp1, active compounds read low 0.986 | locus YDL005C, strain med2, active compounds read low 0.989 | locus YDL035C, strain GPR1, active compounds read low 1.03 | locus YDL040C, strain nat1, active compounds read low 0.984 | locus YDL074C, strain BRE1, active compounds read low 1.01 | locus YDL101C, strain DUN1, active compounds read low 1 | locus YDL185W, strain tfp1, active compounds read low 0.991 | locus YDL192W, strain arf1, active compounds read low 0.998 | locus YDR001C, strain nth1, active compounds read low 0.989 | locus YDR069C, strain doa4, active compounds read low 0.984 | locus YDR101C, strain arx1, active compounds read low 1.02 | locus YDR137W, strain rgp1, active compounds read low 1.01 | locus YDR159W, strain sac3, active compounds read low 0.961 | locus YDR162C, strain NBP2, active compounds read low 1.02 | locus YDR195W, strain ref2 0.997 | locus YDR297W, strain sur2, active compounds read low 0.986 | locus YDR318W, strain mcm21, active compounds read low 1 | locus YDR334W, strain swr1, active compounds read low 0.987 | locus YDR335W, strain msn5, active compounds read low 0.997 | locus YDR388W, active compounds read low 0.994 | locus YDR392W, strain spt3, active compounds read low 0.943 | locus YDR502C, strain sam2, active compounds read low 1.02 | locus YEL003W, strain gim4, active compounds read low 0.973 | locus YEL037C, strain rad23, active compounds read low 0.973 | locus YEL061C, strain CIN8 (second series), active compounds read low 0.976 | locus YEL061C, strain CIN8, active compounds read low 1.01 | locus YER015W, strain faa2, active compounds read low 1.01 | locus YER016W, strain bim1, active compounds read low 1.01 | locus YER110C, active compounds read low 1 | locus YER111C, strain swi4, active compounds read low 0.987 | locus YER155C, strain BEM2 (second series), active compounds read low 0.969 | locus YER155C, strain BEM2, active compounds read low 1.01 | locus YER167W, strain BCK2, active compounds read low 1.01 | locus YFR010W, strain ubp6, active compounds read low 0.976 | locus YGL078C, strain dbp3, active compounds read low 0.995 | locus YGL086W, strain mad1, active compounds read low 1 | locus YGL167C, strain pmr1, active compounds read low 1.01 | locus YGL173C, strain kem1, active compounds read low 1 | locus YGL227W, strain vid30, active compounds read low 0.995 | locus YGL240W, strain doc1, active compounds read low 1 | locus YGL248W, strain PDE1, active compounds read low 0.987 | locus YGL253W, strain hxk2, active compounds read low 1 | locus YGR135W, strain pre9, active compounds read low 0.983 | locus YGR252W, strain gcn5, active compounds read low 1 | locus YHR013C, strain ard1, active compounds read low 1.02 | locus YHR027C, strain rpn1, active compounds read low 0.996 | locus YHR030C, strain SLT2, active compounds read low 1.01 and 1.02 | locus YHR079C, strain IRE1 (second series), active compounds read low 0.996 | locus YHR079C, strain IRE1, active compounds read low 1.02 | locus YHR094C, strain hxt1, active compounds read low 0.996 | locus YHR129C, strain ARP1, active compounds read low 1.01 | locus YHR142W, strain chs7, active compounds read low 1.01 | locus YHR200W, strain rpn10, active compounds read low 1 | locus YIL066C, strain RNR3, active compounds read low 1.01 | locus YIL073C, strain SPO22, active compounds read low 1.01 | locus YIL125W, strain kgd1, active compounds read low 0.997 | locus YIR030C, strain dcg1, active compounds read low 1.01 | locus YJL092W, strain hpr5, active compounds read low 0.985 | locus YJL095W, strain BCK1 (second series), active compounds read low 1 | locus YJL095W, strain BCK1, active compounds read low 0.977 and 1.01 | locus YJL115W, strain asf1, active compounds read low 0.978 | locus YJL129C, strain trk1, active compounds read low 1.01 | locus YJL134W, strain LCB3, active compounds read low 1 | locus YJL154C, strain vps35, active compounds read low 0.981 | locus YJL164C, strain tpk1, active compounds read low 0.989 | locus YJL166W, strain qcr8, active compounds read low 1.02 | locus YJL168C, strain set2, active compounds read low 1 | locus YJL187C, strain SWE1 (second series), active compounds read low 0.997 | locus YJL187C, strain SWE1, active compounds read low 0.994 | locus YJR043C, strain POL32, active compounds read low 1.03 | locus YJR066W, strain TOR1, active compounds read low 0.99 | locus YJR075W, strain HOC1, active compounds read low 1.01

— PubChem BioAssay AID1159580 (chemical genetic matrix, 2015)
